Among the data in PubChem BioAssay (NCATS) are Potency values, retold here.

The target of the assay is Calcium and integrin-binding protein 1 (Homo sapiens) (UniProt Q99828). Nature of the assay: Primary qHTS for Identification of Calcium Integrin Binding Protein 1 (CIB1) Competitor (AID 1508620). Also: top concentration of the series differs between compounds. To be noted: CIB1-GST / FITC-alphaIIb peptide fluorescence polarization; series mostly up to 114 µM. An outline of the steps:
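Fluorescence polarization competition: GST-tagged CIB1 (1 uM final) preincubated with compound 15 min at room temperature, then FITC-labelled alphaIIb peptide (100 nM final) added. After 15 min at room temperature, polarization read at Ex 480/Em 540.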

Results filed as inconclusive are left out. Where a call stands in place of a potency, no number is given. The source made the active and inactive calls. Calls follow the shape of the dose curve; as a rule, active = well fitted inhibition curve with a large enough effect; inconclusive = small, poorly fitted or top-dose-only effect; inactive = flat fitted curve, though single readings scatter.

Sequence of Calcium and integrin-binding protein 1 (Homo sapiens) (Q99828 whole entry, looked up): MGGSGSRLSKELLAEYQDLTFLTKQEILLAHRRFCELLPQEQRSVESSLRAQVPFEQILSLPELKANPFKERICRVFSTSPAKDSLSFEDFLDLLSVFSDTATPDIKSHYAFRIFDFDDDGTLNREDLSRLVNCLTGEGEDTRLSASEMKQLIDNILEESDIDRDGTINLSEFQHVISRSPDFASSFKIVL

Take `CC(=O)Nc1sc2c(c1-c1nc3ccccc3s1)CNCC2`: the Potency entry is “inactive”.
Take `COc1ccc(C2Nc3ccccc3C(=O)N2Cc2ccco2)cc1` (stereo not given): the Potency result was “inactive”.
To `CC(C)c1ccccc1-c1ncc(F)c(NC(C)(C)c2ccc(-c3cccnc3)cc2)n1` belongs “inactive”; to `Cc1c(Cl)cccc1NS(=O)(=O)c1cc2c(cc1F)NC(=O)CC2`, “inactive”; to `Cc1ccc(NC(=O)CN2C(=O)N/C(=C\c3cccn3-c3ccc(C(=O)NS(C)(=O)=O)cc3)C2=O)cc1`, “inactive”.
For the molecule `O=C(CCCCSc1nnc(-c2cccc3ccccc23)o1)Oc1ccc(F)cc1`, the Potency result is “inactive”.
In the case of `CC(=O)Nc1sc2c(c1-c1ccc3c(c1)OCO3)CCNC2` it was “inactive”; in that of `O=C(Nc1sc2c(c1-c1nc3ccccc3s1)CCNC2)C(F)F`, “inactive”; in that of `Cc1ccnc(NC(=S)N2CCN(c3ncc(C(F)(F)F)cc3Cl)CC2)c1`, “inactive”.
In the case of `O=C1CCCC2=C1C(c1[nH]ncc1Cl)NC(=S)N2` (stereo not given), the Potency entry was “inactive”.
In the case of `O=S(=O)(Nc1nccs1)c1ccc(NCc2cccc(Cl)c2Cl)cc1` it was “inactive”; in that of `O=C(CSc1nnc(-c2cccc([S+](=O)([O-])N3CCCC3)c2)n1-c1ccccc1)Nc1ccc(Br)cc1`, “inactive”; in that of `O=Cc1nc(Nc2cc(F)cc(F)c2)nc(NC2CCCC2)n1`, “inactive”.
In the case of `Cc1cccc(-c2ccc3ncnc(N(C)Cc4ccco4)c3c2)c1` it was “inactive”; in that of `Oc1ccc(CCc2ccccc2)c2cccnc12`, “inactive”.
To `COc1ccc(C2Nc3ccccc3C(=O)N2Cc2ccco2)cc1COc1ccccc1C` (stereo not given) belongs “inactive”.
With `O=S(=O)(c1ccc2c(c1)OCCCO2)N1CCN(S(=O)(=O)c2c(F)cccc2F)CC1`, the Potency entry is “inactive”.
Take `Cc1ccc(OCCn2c(CCNC(=O)C3CC3)nc3ccccc32)cc1`: the Potency entry was “inactive”.
Regarding `COc1cc(OC)cc(N2CCN(C(=S)Nc3cc(C)cc(C)n3)CC2)c1`, the Potency entry was “inactive”.
Take `COc1cccc(C(=O)NC2CCN(C#N)CC2)c1`: the Potency entry was “inactive”.
On to `Cc1cc(C)n2ncc(C(=O)NC(C)C)c2n1`, for which the Potency result is “inactive”.
With `O=c1c(Nc2ccc(Cl)c(Cl)c2)c(Nc2nnc(-c3ccncc3)s2)c1=O`, the Potency entry is “inactive”.
In the case of `O=C(Nc1ncc(Cc2cccc(C(F)(F)F)c2)s1)c1ccc(-c2cccc([N+](=O)[O-])c2)o1` it was “inactive”; in that of `N#Cc1ccc(-c2csc(N3CCC(C(N)=O)CC3)n2)cc1`, “inactive”.
`COc1cc(/C=C2\C(=O)Nc3ccccc32)ccc1O`: the Potency result was “inactive”.
`O=C(OCC#CCSc1nnc(-c2cccc3ccccc23)o1)c1cnc[nH]1`: the Potency result was “inactive”.
To `COc1cc(O)c(C(CC(=O)N2CCC(c3ccccc3)CC2)c2ccc(C)cc2)c(OC)c1` (stereo not given) belongs “inactive”; to `COc1cc(-c2ccc3ncnc(N(C)Cc4csc(C)n4)c3c2)cc(OC)c1OC`, “inactive”.
Take `CCc1cccc(CC)c1OCc1cc(C2Nc3ccccc3C(=O)N2Cc2ccco2)ccc1OC` (stereo not given): the Potency entry is “inactive”.
To `Cc1cnc(-c2ccccc2C2CC2)nc1NCc1ccc(-c2cccnc2)cc1` belongs “inactive”.
In the case of `Cc1cc(-c2ccccc2)nc2c(C(=O)Nc3ccc(Cl)c(Cl)c3)cnn12` it was “inactive”; in that of `Cc1cccc(CNc2ccc(S(=O)(=O)Nc3nccs3)cc2)c1O`, “inactive”.
To `Cc1ccc(NS(=O)(=O)c2cc3c(cc2Cl)NC(=O)CO3)cc1Cl` belongs “inactive”; to `Cc1ccnc(NC(=S)N2CCCN(c3cccc(C(F)(F)F)c3)CC2)c1`, “inactive”; to `CN1CCN(c2cc(-c3nc(Nc4ccc(F)c(F)c4)c4ccccc4n3)ccn2)CC1`, “inactive”.
Take `Cc1nnc(-c2cnn(C)c2N)n1CCCc1ccccc1`: the Potency result was “inactive”.
In the case of `Cc1cc(C)nc(NC(=S)N2CCN(Cc3c(F)cccc3Cl)CC2)c1` it was “inactive”; in that of `O=C(O)c1ccc2c(c1)C(=O)N([C@H](Cc1cccc3ccccc13)C(=O)O)C2=O`, “inactive”.
To `O=C1COc2cc([S+](=O)([O-])Nc3ccc(Cl)c(Cl)c3)c(Cl)cc2N1` belongs “inactive”; to `COc1ccc(C2Nc3ccccc3C(=O)N2Cc2cccnc2)cc1COc1c(C)cccc1C` (stereo not given), “inactive”; to `O=C1CCCC2=C1C(c1[nH]ncc1Cl)N=C(Nc1nccs1)N2` (stereo not given), “inactive”.
On to `Nc1ccc(C(=O)Nc2ccc(-c3nc4ccccc4[nH]3)cc2)cc1Cl`, for which the Potency result is “inactive”.
On to `CCOC(=O)C1CCN(C(=O)C(C)(C)NC(=O)Nc2cccc(OC)c2)CC1`, for which the Potency entry was “inactive”.
In the case of `Cc1cc2c(s1)c1cnn(Cc3cc(C(F)(F)F)ccc3F)c(=O)c1n2C` it was “inactive”; in that of `O=c1c2ccccc2nc2sc(Nc3cccc4ccccc34)nn12`, “inactive”; in that of `CNc1oc(-c2cccc3c2OC(F)(F)O3)nc1C#N`, “inactive”.
Turning to `Cc1ccccc1Nc1nc(C#N)nc(NC2CCCC2)n1`, the Potency entry is “inactive”.
As to `COc1ccc(/C=C(\C)C2Nc3cccc4cccc(c34)N2)cc1`, the Potency entry is “inactive”.
For `CC(=O)Nc1sc2c(c1-c1ccccc1)CCN(C(=O)OC(C)(C)C)C2`, the Potency entry was “inactive”.
To `COc1ccc(-c2nnc3n2N=C(c2c(OC)cccc2OC)CS3)c(OC)c1` belongs “inactive”; to `O=C(CNC(=O)c1cccc2ccccc12)OC(C(=O)Nc1cc(C(F)(F)F)ccc1Cl)c1ccccc1` (stereo not given), “inactive”.
To `COc1ccc([S+](=O)([O-])N2CCN([S+](=O)([O-])c3ccc4c(c3)OCCO4)CC2)c(OC)c1` belongs “inactive”; to `Cc1cc(C)nc(NC(=S)N2CCN(c3ccc(C(F)(F)F)cc3[N+](=O)[O-])CC2)c1`, “inactive”.
In the case of `O=C1c2ccccc2C(=O)N1c1cccnc1` it was “inactive”; in that of `O=C1CCCC2=C1C(c1[nH]ncc1Cl)N=C(Nc1nc3cccc(Cl)c3o1)N2` (stereo not given), “inactive”.
Regarding `O=C(Nc1cncc(NC(=O)c2cccs2)c1)c1cccs1`, the Potency entry is “inactive”.
To `Cc1cc(NS(=O)(=O)c2ccc(NC(=O)Cc3ccc(Cl)c(Cl)c3)cc2)on1` belongs “inactive”; to `O=C(Nc1ccc(Cl)c(Cl)c1)Nc1nc(-c2ccncc2)cs1`, “inactive”; to `CC(=O)N1CCN(c2ccc(NCc3ccc(Br)o3)cc2)CC1`, “inactive”.
For the molecule `NC(=O)C1CCN(c2nc(-c3ccccc3C(F)(F)F)cs2)CC1`, the Potency result was “inactive”.
